SARS PLpro yeast – inhibitors of SARS-CoV papain-like protease in yeast. S. cerevisiae expressing SARS-CoV PLpro, growth rescue. Potency, µM (doses to about 32.9 µM), without a hit: top-dose activity, positive = growth rescue, usual class: activators. actives 0.19% (n = 330,000); calls by dose curve; also: 0% is about no effect; nearly all actives have a fitted effect of over 55% in size
Pf growth 48h – inhibits P. falciparum growth in the first generation, 48 h | P. falciparum luciferase growth in erythrocytes, 48 h | Potency, µM (series often up to 28.7 µM), for the others: at the top dose activity change, negative = inhibition, actives largely listed as inhibitors | actives 5.9% (n = 310,000) | AID 504832; also: % is scaled to controls: 0 for no effect and ±100 for the full control effect
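Parasite viability was followed by luminescence of a genomically integrated firefly luciferase. Cultures held 0.1% parasitemia at 2% hematocrit (final), incubated under 5% CO2 at 37 C.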
Sm TGR inh – inhibitors of Schistosoma mansoni thioredoxin glutathione reductase; Q962Y6; Potency, µM (series often up to 114 µM), inactives show at the top dose activity change, negative = inhibition, actives largely listed as inhibitors; AID 485364; purified TGR, DTNB reduction, TNB absorbance 405 nm; actives 3% (n = 360,000); also: % is scaled to controls: 0 for no effect and ±100 for the full control effect; nearly all actives have a fitted effect of over 60% in size
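First, TGR (20 nM dispensed) and NADPH were mixed with compound. Second, a 15 min room-temperature incubation followed. Third, further NADPH and then DTNB were added to start the reaction. Finally, TNB absorbance was monitored kinetically.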
Pf growth 96h – inhibits malaria parasite growth, 96 h. P. falciparum luciferase reporter growth, 96 h. Potency, µM (series often up to 28.7 µM), for the others: at the highest dose activity change, negative = inhibition, hits mostly inhibitors. actives 6.9% (n = 320,000). AID 504834; also: % is scaled to controls: 0 for no effect and ±100 for the full control effect
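Cell-based qHTS: luciferase-tagged P. falciparum in erythrocytes (2% hematocrit, 0.05% parasitemia final) incubated with compounds for 96 hours, 37 C, 5% CO2; luciferase detection reagent then added and luminescence measured.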
An asterisk follows results filed as active; ? = inconclusive; nt = no result shown; [ ] = dose if it differs, or a comment. A selection: hits, their analogues and other compounds. The true share with any hit is near 12%. Unless noted, calls follow the shape of the dose curve; as a rule, active = well fitted curve in the direction sought with a large enough effect; inconclusive = small, poorly fitted or top-dose-only effect, or another doubt; inactive = no such curve, though single readings can be large; an effect the other way counts as inactive or inconclusive. Potency is read from the fitted curve at half-maximal effect.

SMILES	SARS PLpro yeast	Pf growth 48h	Sm TGR inh	Pf growth 96h
CCN(CC)CCCOC(=O)C1(c2ccccc2)CCCC1	10.0%	-26.4%	2.9%	nt
CCCCN1C(=O)c2[nH]nc(-c3ccccc3O)c2C1c1ccc(OCc2ccccc2)c(OC)c1 (stereo unspecified)	nt	nt	10.3%	nt
CC(Sc1nc2c([nH]c3ccccc32)c(=O)n1-c1ccccc1)c1ccccc1 (stereo unspecified)	nt	nt	3.5%	nt
COc1c(C)cc(NS(=O)(=O)c2ccc3c(c2)OCCO3)cc1C	nt	nt	4.5%	nt
COc1cccc(C(c2sc3nc(-c4ccco4)nn3c2O)N2CCC3(CC2)OCCO3)c1 (stereo unspecified)	nt	nt	-14.8%	nt
c1ccc2c(c1)NC1(CCCCC1)n1c-2nc2ccccc21	-3.5%	nt	9.9%[11.4 µM]	2.1%
Cc1cccc(C)c1Nc1nnc(SCC(=O)NC2CCS(=O)(=O)C2)s1 (stereo unspecified)	20.7%	0.0%	2.9%	-12.0%
CN(Cc1ccccc1)C(=O)c1nc2ccccn2c1CN1CCCC1c1nccs1 (stereo unspecified)	-2.1%	6.57µM*	-32.6%	?
CCn1c(CNC(=O)C23CC4CC(CC(C4)C2)C3)nnc1SCC(=O)Nc1nnc(C)s1	-0.9%	nt	-5.2%	7.38µM*
CCn1c(CNC(=O)C23CC4CC(CC(C4)C2)C3)nnc1SC	-4.6%	?	2.9%	?
COc1ccc(OC)c(NC(=O)NCCCCc2ccccc2)c1	3.0%	?	7.7%	?
COc1ccc(/C=N/Nc2cc(C)nc3ccccc23)cc1	1.4%	0.738µM*	10.0%	16.7%
CCN(CC)c1nc2c3c(nc4c(c3c1C#N)CC(=O)N4c1ccc(Cl)cc1)NC(C)=N2	18.3%	16.5µM*	-7.1%	4.65µM*
CC1CCCN(S(=O)(=O)c2ccc(C(=O)Nc3nnc(-c4ccco4)o3)cc2)C1 (stereo unspecified)	1.1%	11.7µM*	-8.9%	?
CN1CCN(c2ccccc2NC(=O)c2c(F)cccc2F)CC1	4.5%	?	4.1%	3.7µM*
O=C(CN1CCOCC1)Nc1cccc(C(=O)Nc2cccc(C(F)(F)F)c2)c1	1.5%	?	-14.0%	0.0%
CCC(C)c1ccccc1N1CC(C(=O)NCCC2=CCCCC2)CC1=O (stereo unspecified)	0.0%	?	2.3%	14.7µM*
COc1ccc2[nH]c3c(N4CCN(Cc5ccc6c(c5)OCO6)CC4)ncnc3c2c1	-0.4%	4.15µM*	-6.4%	5.86µM*
Cc1oc(-c2cccc(Cl)c2)nc1CN1CCCC(C(=O)NCCCN2CCOCC2)C1 (stereo unspecified)	2.2%	11.7µM*	2.0%	66.9%
CCOc1cc2[nH]c(=S)n(CCCN(CC)CC)c(=O)c2cc1OCC	12.4%	?	6.31µM*	59.1%
COc1ccc(C(=O)NNC(=S)NC(=O)c2cccnc2)cc1	-0.3%	?	-17.2%	24.1%
CCn1c(/C=C/N(C)c2ccccc2)[n+](CC)c2ccc(Cl)cc21	1.3%	0.738µM*	-3.1%	0.131µM*
CN1CCN(c2ccccc2NC(=O)c2cccc(OCc3ccccc3)c2)CC1	-3.4%	5.22µM*	-1.5%	nt
CCOc1ccc(-n2c(Cc3cc(=O)[nH]c(=O)[nH]3)nnc2SCc2cccnc2)cc1	5.2%	nt	9.2%	13.1µM*
Cc1cc(C(=O)CCl)c(C)n1CCc1ccccc1	8.7%	-12.7%	8.91µM*	-25.7%
SMILES	SARS PLpro yeast	Pf growth 48h	Sm TGR inh	Pf growth 96h
COc1ccc(C(NC(=O)C(C)C)c2c(O)ccc3ccccc23)cc1 (stereo unspecified)	-0.5%	?	-1.6%[57.1 µM]	-0.5%
CS(=O)(=O)c1ccc([C@H](O)[C@H](CO)NC(=O)C(Cl)Cl)cc1	nt	-18.4%[12.8 µM]	nt	?
Cn1cc(C(=O)N2CCN(c3ccccc3)CC2)c(=O)c2cc(S(=O)(=O)N3CCOCC3)ccc21	8.4%	-10.4%	-0.7%	?
CCOC(=O)CN1C(=O)c2cccnc2Oc2ccccc21	nt	nt	0.7%	nt
O=C(CSc1nc2ccc([N+](=O)[O-])cc2[nH]1)c1ccc2ccccc2c1	-6.8%	?	-10.8%	?
COc1ccc(C(=O)NC(=S)NNC(=O)c2ccncc2)cc1Br	10.2%	13.1µM*	-20.5%	?
Cc1ccc(Cn2c(Sc3ncccn3)nc3c2c(=O)[nH]c(=O)n3C)cc1	-0.6%	-8.9%	-7.1%	-8.4%[5.75 µM]
CCCOc1ccc(C(=O)CCN2CCN(C(=O)OCC)CC2)cc1	-5.2%	10.8%	100µM*	?
O=C1NN(c2ccccc2)C(=O)/C1=C\c1cccc(OC(=O)c2cccs2)c1	5.1%	nt	35.5µM*	nt
CCOc1ccc(C(=O)NCC2CCN(CC3CCCCC3)CC2)cc1	1.6%	41.8%	2.0%	5.86µM*
CCC(C)c1ccccc1N1CC(C(=O)Nc2ccccc2N2CCCC2)CC1=O (stereo unspecified)	4.9%	?	8.2%	?
CSc1ccc(CNC(=O)Cn2nc(C)c3c(C)n(-c4ccc(C)cc4)nc3c2=O)cc1	-2.1%	32.2%	4.9%	2.62µM*
CCC1CCCCN1S(=O)(=O)c1ccc(C(=O)Nc2nnc(-c3ccccc3Cl)o2)cc1 (stereo unspecified)	?	?	8.6%	?
Cc1c(OC(C)C(=O)NCc2ccccn2)ccc2c3c(c(=O)oc12)CCCC3 (stereo unspecified)	?	?	0.7%	1.65µM*
CCC(C)NC(=O)c1sc2ncccc2c1-n1c(C)ccc1C (stereo unspecified)	nt	nt	-3.5%	nt
Cc1sc2nc(CN3CCOCC3)nc(N3CCC(C(N)=O)CC3)c2c1C	-0.2%	-21.2%	-23.8%	?
O=C(Nc1ccc2c(c1)CN(Cc1ccc(CO)o1)CC2)c1ccc(C(F)(F)F)cc1	1.8%	?	-32.4%	65.8%
CCOC(=O)N1CCN(C(=O)c2cn(C)c3ccc(S(=O)(=O)N4CCOCC4)cc3c2=O)CC1	-4.6%	9.4%	-1.1%	11.7µM*
Cc1ccccc1CN1C(=O)CSc2ccc(C(=O)N3CCOCC3)cc21	0.6%	-24.5%	6.8%	?
CC(=O)N(C1=C(N)C(=O)c2ccccc2C1=O)c1ccccc1	-0.2%	?	-7.1%	9.28µM*
COCc1cc(Sc2ccc(Cl)cc2Cl)nc(-c2ccccc2)n1	-1.9%	11.7µM*	18.0%	?
Cc1ccc2nc(-c3ccccn3)cc(C(=O)N3CCN(c4ncccn4)CC3)c2c1	-8.6%	21.8%	-9.1%	2.62µM*
CCOC(=O)c1cc(-c2ccccc2)n(CCCC(=O)Nc2cccc(C)c2C)c1C	nt	nt	-2.1%	nt
Cc1cccc(NC(=O)c2ccc(N(Cc3ccccc3)S(C)(=O)=O)cc2)c1	nt	nt	-7.9%	nt
COc1ccc(NC(=O)C2CCCN(c3nccc(C)n3)C2)cc1 (stereo unspecified)	5.2%	-12.5%	7.7%	10.4µM*
Cc1ccc(CNC(=O)CCCn2c(=O)c3ccccc3n(Cc3ccc(Cl)cc3)c2=O)cc1	nt	nt	-2.9%	nt
COc1ccc(C(=O)CCN2CCCCCC2)cc1	-23.7%	2.1%	17.8%	?
C=CCN(C(=O)CC(NC(C)=O)c1ccccc1)c1nc(-c2ccc(S(C)(=O)=O)cc2)cs1 (stereo unspecified)	-3.3%	9.28µM*	-7.8%	?
